High-throughput results from PubChem.
FBW7 act – human FBW7 E3 ligase activation, primary screen; AlphaScreen FBW7–phospho-cyclin E peptide binding, activator screen; normalized activity (activation), % at 26.1 µM; hit rate 0.13% among 650,000; AID 1259310; in the data active = normalized activity above about 1.9%;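 also: purified mutant Fbw7 with reduced substrate affinity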
GPR151 activ – activators of human GPR151. Q8TDV0. PathHunter beta-arrestin GPR151 cells, luminescence. activation, % at 11.2 µM. hit rate 1% among 650,000. AID 1508602; in the data active = activation above about 4.9%;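 also: 0% = median of compound wells and 100% = cells with positive control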
Target sequence (Q8TDV0 whole entry, looked up): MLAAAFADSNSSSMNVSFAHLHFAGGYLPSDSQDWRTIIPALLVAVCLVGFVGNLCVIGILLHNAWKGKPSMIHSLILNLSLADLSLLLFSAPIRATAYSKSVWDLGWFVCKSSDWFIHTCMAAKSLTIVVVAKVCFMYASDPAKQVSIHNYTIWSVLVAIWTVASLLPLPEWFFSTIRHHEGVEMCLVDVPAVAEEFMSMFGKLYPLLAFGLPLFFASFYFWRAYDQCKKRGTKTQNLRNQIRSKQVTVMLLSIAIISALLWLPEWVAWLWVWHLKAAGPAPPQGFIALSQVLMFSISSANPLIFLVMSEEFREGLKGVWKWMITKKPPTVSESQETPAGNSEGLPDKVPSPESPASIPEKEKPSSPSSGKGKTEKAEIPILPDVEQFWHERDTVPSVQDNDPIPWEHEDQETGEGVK
MITF primary – blocks human microphthalmia-associated transcription factor | AID 1259374 | inhibition, % at 2.6 µM | O75030 | hit rate 0.91% among 650,000 | AlphaScreen MITF homodimerization, bead proximity signal; in the data active = inhibition above about 50%;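 also: 0% = vehicle wells with protein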
TEAD-YAP block – TEAD-YAP interaction inhibition | HEK-TIYL cells, TEAD-Gal4/YAP UAS-luciferase luminescence | hit rate 1.4% among 640,000 | AID 1259422 | inhibition, % at 9.12 µM; in the data active = inhibition above about 32%;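 also: 0% = median of test compound wells and 100% = reference inhibitor wells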
MITF inh conf – human MITF inhibition, confirmation | shares compounds with MITF primary | AlphaScreen MITF homodimerization, biotin/His-MITF beads | inhibition, % at 2.6 µM | hit rate 16% among 4,700 | AID 1259372;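 active = inhibition above a cutoff derived from the DMSO control wells, cut at about 28% in these data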;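 also: 0% = MITF dimer wells with DMSO only; inhibitors lower the bead chemiluminescence by keeping MITF from dimerizing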
AS interf DR – counter-screen: compounds optically interfering with AlphaScreen; shares compounds with MITF primary; AlphaScreen optical interference counterscreen, cell-free; IC50, µM; hit rate 6% among 480; AID 1259373; call rule not given here
AS interf ctr – optically interferes with AlphaScreen signal. shares compounds with MITF primary. LysRS AlphaScreen counterscreen, signal interference, triplicate. inhibition, % at 2.6 µM. hit rate 7.6% among 4,700. AID 1259376;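 active = inhibition above a cutoff derived from the DMSO control wells, cut at about 30% in these data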
* hit, by the source's call; / = not tested or not shown. Only some compounds are listed: those with a hit (about 3.4% of all), similar ones and a draw of the others.

SMILES | FBW7 act | GPR151 activ | MITF primary | TEAD-YAP block | MITF inh conf | AS interf ctr | others
CCOc1ccccc1OCCCNCCO | 0.0 | -0.3 | 57.9* | 11.5 | 12.7 | 13.7
COc1ccc(C(=O)NNC(=O)CCC(=O)Nc2cccc(Cl)c2C)cc1 | -0.1 | -0.6 | -1.8 | -2.3 | / | /
O=[N+]([O-])c1cc(CN2CCCC2)c2cccnc2c1O | -0.9 | 0.1 | 99.5* | -2.3 | 106.1* | 100.6*
COc1ccccc1C1CC(=O)NC(SCC(=O)Nc2cccc(C)c2)=C1C#N (stereo unspecified) | 0.3 | -0.7 | 19.8 | 1.8 | / | /
COc1ccc2oc(=O)c(-c3cn4cccnc4n3)cc2c1 | 0.0 | 0.5 | 71.8* | -26.3 | 4.3 | 12.3
CC/C(C)=N\NC(=O)c1ccc(C(=O)N/N=C(\C)CC)cc1 | 0.0 | 1.0 | 9.2 | -3.0 | / | /
Cc1ccc(C)c2[nH]c(=O)c(CCNS(=O)(=O)c3ccc([N+](=O)[O-])cc3)cc12 | 0.1 | 0.1 | 0.8 | 3.9 | / | /
CC1CCCCN1Cc1ccccc1C#N (stereo unspecified) | 0.2 | 1.6 | 71.1* | 1.1 | -12.5 | -7.0
COc1cc(OC)c(OC)cc1CN1CCN(Cc2ccco2)CC1 | 0.0 | 0.2 | 81.1* | 7.1 | 14.7 | 21.4
COc1ccccc1CN1CCN(Cc2ccc(C(F)(F)F)cc2)CC1 | -0.2 | 0.7 | 60.4* | -15.8 | 6.4 | 13.5
COc1cc(CN2CCN(c3ccccc3F)CC2)c([N+](=O)[O-])cc1OC | 0.1 | -0.4 | 64.3* | -2.5 | 12.0 | 6.0
CN1CCN(CCOc2ccc(Cl)cc2C(C)(C)C)CC1 | 0.0 | -1.7 | 78.6* | 1.1 | 15.7 | 19.6
CC(C)(C)c1cc(Cl)ccc1OCCOCCN1CCOCC1 | -0.1 | -1.4 | 64.3* | -11.6 | 9.8 | 1.4
CCOc1ccc(-n2c(C)c(C(=O)OC3CCCCC3)c3cc(OC)ccc32)cc1 | -0.1 | 0.6 | 2.0 | 2.5 | / | /
COc1ccc(-c2cnc(SCCNC(=O)CCCc3ccccc3)[nH]2)cc1 | 0.4 | -0.8 | -9.7 | -12.9 | / | /
CC(C)c1ccc(Nc2nc(CC(=O)O)cs2)cc1 | -0.1 | 1.0 | -4.2 | -19.7 | / | /
Cc1cc(C)cc(NC(=O)Nc2nnc(N3CCCCC3)s2)c1 | 0.0 | 3.2 | -1.4 | 0.4 | / | /
CN1Cc2cccc(Nc3cc(Nc4cccc5c4C(=O)N(C)C5)c(C(F)(F)F)cn3)c2C1=O | 0.1 | -0.1 | 15.8 | -5.1 | / | /
O=S(=O)(c1ccc(Cl)cc1)N1CCN(Cc2cccnc2)CC1 | 0.0 | -1.3 | 4.1 | -2.0 | / | /
CC(=O)Nc1ccc(Nc2ncnc3nc(-c4ccc(N5CCOCC5)nc4)[nH]c23)cc1 | -0.1 | -1.4 | -0.3 | 28.4 | / | /
Cc1ccc(-c2nc3cc(NC(=O)c4cccnc4)ccc3o2)cc1Cl | -0.1 | 1.7 | 7.8 | -4.6 | / | /
c1ccc(CN2CCC(NCc3ccccn3)CC2)cc1 | -0.1 | 0.4 | 61.6* | 4.4 | 8.7 | 15.7
COc1cc(/C=C2/N=C(c3cccc(Cl)c3Cl)OC2=O)cc(Br)c1OC(C)=O | 0.2 | 0.1 | 79.9* | 0.7 | 1.5 | -3.0
CC1(C)Cc2c(sc3nc(NNC(=O)c4ccccc4)[nH]c(=O)c23)CO1 | 0.0 | 0.0 | 73.3* | 7.0 | 13.3 | 9.4
O=C(COC(=O)C1=NN(c2c(F)c(F)cc(F)c2F)C(=O)CC1)Nc1ccccc1F | -0.1 | -0.2 | -6.6 | -7.9 | / | /
SMILES | FBW7 act | GPR151 activ | MITF primary | TEAD-YAP block | MITF inh conf | AS interf ctr | others
Cc1cccc(NC(=O)C23CC4CC(CC(C4)C2)C3)n1 | -0.1 | 2.4 | 5.6 | 10.8 | / | /
COC(=O)C1C(=O)C2=C(CC1C)NC(=O)CC2c1cc(OC)c(O)c([N+](=O)[O-])c1 (stereo unspecified) | -0.3 | -0.1 | -7.9 | -4.1 | / | /
Cc1ccc(CN2CCNC(=O)C2CC(=O)N2CCCN(Cc3cccs3)CC2)o1 (stereo unspecified) | 0.2 | -0.9 | 2.9 | 9.1 | / | /
Nc1ccc(N=Cc2cccc([N+](=O)[O-])c2)cc1Cl | -0.4 | 1.2 | 2.1 | -1.6 | / | /
CCN1CCN(C(C)C(=O)NC(c2ccccc2)c2ccccc2)CC1 (stereo unspecified) | 0.4 | -0.1 | 60.9* | -5.5 | 10.7 | 13.6
COc1cccc(NC(=O)CN(C)S(=O)(=O)c2ccc(F)cc2)c1 | -0.1 | -0.1 | -9.8 | 3.4 | / | /
O=C(c1cccc(Cl)c1)N1CCN(Cc2ccccc2Cl)CC1 | -0.1 | 1.6 | 57.9* | -8.6 | 8.5 | 12.2
c1ccc(Oc2cccc(OCCN3CCNCC3)c2)cc1 | 0.1 | 0.0 | 70.8* | -12.4 | 13.2 | -6.5
CC1CCN(C(=O)c2cc3c(=O)n4ccccc4nc3n2C)CC1 | 1.6 | 0.2 | 10.2 | -42.4 | / | /
CC(=O)c1ccc(NS(=O)(=O)c2cccc(S(C)(=O)=O)c2)cc1 | 0.0 | 0.2 | 0.8 | 8.7 | / | /
COc1ccc(N=C2SC(CC(=O)Nc3ccccc3)C(=O)N2CCN(C)C)cc1 (stereo unspecified) | 0.2 | -0.1 | 17.8 | 2.8 | / | /
Cc1ccc(-c2nc3cc(NC(=O)c4cc(Cl)ccc4Cl)ccc3o2)cc1Br | -0.1 | 0.1 | -4.1 | -12.7 | / | /
Cc1ncc(CO)c(/C=N/NC(N)=S)c1O | -0.4 | 0.3 | 104.7* | 0.2 | 5.8 | 26.9
O=C(Nc1ccc(-c2nc3cccnc3s2)cc1)c1ccccc1 | 0.2 | -2.6 | -3.2 | -48.4 | / | /
COc1ccc(C(=O)N2CCN(C3CCC(c4ccccc4)CC3)CC2)cc1 (stereo unspecified) | 0.5 | -0.9 | 55.8* | 2.7 | 13.6 | 16.1
COc1cc(OC)cc(C(=O)N2CCN(C3CCCCCC3)CC2)c1 | 0.0 | 2.0 | 59.1* | -0.4 | -0.2 | 11.6
OCC1(Cc2ccc(Cl)cc2)CCN(C2CCSCC2)CC1 | 0.0 | 2.0 | -12.3 | -4.4 | / | /
Clc1cccc(-c2cnc3ccc(NCc4ccccn4)nn23)c1 | -0.2 | -0.5 | -11.9 | 5.0 | / | /
CCCN(CCC)S(=O)(=O)c1ccc(C(=O)Nc2sc3c(c2C(N)=O)CCN(CC)C3)cc1 | 0.0 | 1.0 | 70.7* | 0.4 | -1.7 | -3.8
OCCNCCOc1cccc2ccccc12 | 0.5 | -1.7 | 50.8* | -2.0 | -0.3 | 21.0
COc1cccc(-c2nc(-c3ccc([N+](=O)[O-])cc3)no2)c1 | 0.1 | 0.0 | -0.4 | 5.1 | / | /
O=C(Nc1cc(NC(=O)c2ccccc2)c(C(=O)O)cc1C(=O)O)c1ccccc1 | -0.1 | -0.7 | -6.7 | -16.5 | / | /
O=[N+]([O-])c1cccc(S(=O)(=O)N2CCc3ccccc3C2)c1 | 0.1 | 0.7 | 0.4 | 1.4 | / | /
O=C(Nc1ccc(Cl)c(F)c1)c1cnn2c(C(F)(F)F)cc(-c3ccc(Br)cc3)nc12 | 0.1 | -1.0 | 0.4 | -2.5 | / | /
CCOc1ccc2c(-c3cc4ccccc4oc3=O)cc(=O)oc2c1 | 0.1 | 1.8 | 0.8 | -1.1 | / | /
Cc1cccc(OCC(O)CNCCCn2ccnc2)c1 (stereo unspecified) | 0.0 | -0.7 | 65.4* | 11.3 | 0.1 | 0.6
CCCN(CCC)S(=O)(=O)c1ccc(/C(O)=C(\C#N)c2nc3ccccc3[nH]2)cc1 | 0.1 | 0.0 | 11.5 | -6.3 | / | /
Cc1sc(NC(=O)c2ccc(Cl)s2)c(C(N)=O)c1C | 0.0 | -1.5 | -6.5 | -61.4 | / | /
C=CCc1cc(C)ccc1OCCOCCN1CCN(C)CC1 | -0.2 | 0.7 | 59.6* | 3.0 | -6.5 | -7.1
